# Laboratory results from PubChem BioAssay (EPA / NIEHS).
# The source made the active and inactive calls. The calls were made as follows: active = hit-call score of the fitted dose curve at least 0.9, where 1 is the maximum; inactive = score below 0.9.
# Experiment: APR_HepG2_NuclearSize_72hr: Apredica 72-hour HepG2 Assay for Nuclear Size (AID 2282925)
# Settings: high-content imaging, actives raise or lower the signal
# Procedure: APR_HepG2_72hr is a cell-based, multiplexed-readout assay that uses HepG2, a human liver cell line, with measurements taken at 72 hours after chemical dosing in a 384-well plate.APR_HepG2_NuclearSize_72hr is one of 10 assay component(s) measured or calculated from the APR_HepG2_72hr assay. It is designed to make measurements of cell phenotype, a form of morphology reporter, as detected with fluorescence intensity signals by HCS Fluorescent Imaging technology.Data from the assay component APR_HepG2_NuclearSize_72hr was analyzed into 1 assay endpoint. This assay endpoint, APR_HepG2_NuclearSize_72hr, was analyzed with bidirectional fitting relative to DMSO as the negative control and baseline of activity. Using a type of morphology reporter, measures of all nuclear dna for gain or loss-of-signal activity can be used to understand the signaling at the nuclear-level. Furthermore, this assay endpoint can be referred to as a primary readout, because this assay has produced multiple assay endpoints where this one serves a signaling function. To generalize the intended target to other relatable targets, this assay endpoint is annotated to the cell morphology intended target family, where the subfamily is organelle conformation.
# Cells were treated with dimethyl sulfoxide (DMSO) as a solvent control at a final concentration of 0.5% v/v or with compounds in DMSO with a resulting final DMSO concentration of 0.5% v/v. Compound treatment was done at concentrations of 0.39, 0.78, 1.56, 3.12, 6.24, 12.5, 25, 50, 100, and 200 uM in duplicate on each plate. Cells were treated with compounds for 1, 24, or 72 hr. Carbonyl […] m-chloro-phenylhydrazone (CCCP) and taxol were used as positive controls for mitochondrial function and cytoskeletal stability, respectively; DMSO served as the negative control for this experiment. Cells were fixed by the direct addition of 50 uL formaldehyde in Hank's Balanced Salt Solution (HBSS) to a final concentration of 3.7%. After incubation in the fixation medium for 30 min at room temperature (293-298 K), cells were rinsed twice with HBSS and treated with cell permeabilization buffer (16 uL of 0.5% Triton X-100) for 10 min at room temperature (293-298 K) before labeling. For mitochondrial membrane potential and mitochondrial measurements, pre-fixed cells were incubated with 50 uL of MitoTracker Red CMXRos (Invitrogen) at a concentration of 250 nM for 30 min before fixation. In the remaining cases, post-fixed cells were labeled by incubation with a multiplexed mixture of primary antibodies in HBSS for 60 min at room temperature (293-298 K) to detect immunoreactivity of c-Jun (1:500), phospho-histone H3 (1:100), phospho-histone H2A.x (1:200), p53 (1:400), alpha-tubulin (1:200) and Hoechst 33342 (2 ug/mL). Cells were labeled for multiplexed imaging on two separate plates: a) Hoechst 33342, MitoTracker Red, phospho-histone H3, and alpha-tubulin, and b) Hoechst 33342, phospho-histone H2A.x, and c-Jun. A final rinse with HBSS (50 uL) was performed before analysis. The primary and secondary antibodies for the proteins were phospho-histone H3 (rabbit anti-phospho-histone H3 and FITC-donkey anti-rabbit IgG), phospho-histone H2A.x (mouse anti-phospho-histone H2A.x and FITC-donkey anti-mouse IgG), c-Jun (rabbit anti-phospho-c-Jun and Cy3-donkey anti-rabbit IgG), p53 (sheep anti-p53 and Cy5-donkey anti-sheep IgG), alpha-tubulin (mouse anti-alpha-tubulin and Cy5-donkey anti-mouse IgG). These antibodies are available as the CellCiphr HepG2 assay kit (Millipore).Digital images of each well were captured using a Cellomics ArrayScan VTI (Thermo Scientific Cellomics) (0.8 NA objective, 0.63x optical coupler, and XF-93 filter set) at 20x magnification. The images were acquired using the autofocus feature of the ArrayScan instrument, which entails the following steps. First, the camera focuses on channel 1 (Hoechst 33342), where nuclei are identified. Second, a Z offset of 1 um is used for capturing mitochondria (MitoTracker Red). […]
Structure (SMILES),outcome,AC50
COCC(C)O (stereo not given),inactive,–
O=C(O)c1ccccc1C(c1ccc(O)cc1)c1ccc(O)cc1,inactive,–
OC1CCC(C2CCCCC2)CC1 (stereo not given),inactive,–
CC(C)(C)c1cc(C(C)(C)C)c(O)c(C(C)(C)C)c1,inactive,–
O=C(/C=C/c1ccc(O)cc1)CC(=O)/C=C/c1ccc(O)cc1,–,49.4 µM (active)
CCCCC(CC)COC(=O)CCCCC(=O)OCC(CC)CCCC (stereo not given),inactive,–
CC(=O)CC(C)(C)O,inactive,–
CCCCCCCCCCCCN1CCCC1=O,inactive,–
O=C(OCCOCCOC(=O)c1ccccc1)c1ccccc1,inactive,–
CCCCCCCCOC(=O)CCCCCCCCC(=O)OCCCCCCCC,inactive,–
CCc1nn(C2CCCCC2)c2cc(C3(C#N)CCC(C(=O)O)CC3)ccc12 (stereo not given),inactive,–
CC[C@H](c1ccc(O)cc1)[C@@H](CC)c1ccc(O)cc1,inactive,–
C#C[C@]1(O)CC[C@H]2[C@@H]3CCC4=CC(=O)CC[C@@H]4[C@H]3CC[C@@]21C,inactive,–
CCCCCCCCC(=O)O,inactive,–
OC1CCCCC1,inactive,–
CCN(CC)CCNc1ccc(CNC=O)c2sc3ccc(OC)cc3c(=O)c12,inactive,–
c1ccc2cc3c(ccc4ccccc43)cc2c1,inactive,–
COc1ccc([N+](=O)[O-])cc1N,inactive,–
CCCCCCCC(=O)O,inactive,–
C[C@@H]1C[C@H]2[C@@H]3CCC4=CC(=O)C=C[C@]4(C)[C@@]3(F)[C@@H](O)C[C@]2(C)[C@@]1(O)C(=O)COP(=O)(O)O,–,1.84 µM (active)

Structure (SMILES),outcome,AC50
Cc1oc(-c2ccccc2)nc1CCOc1ccc(C[C@H](Nc2ccccc2C(=O)c2ccccc2)C(=O)O)cc1,inactive,–
CC[C@H](C)[C@@H](C(=O)O)n1sc2ccccc2c1=O,inactive,–
ClC1=C(Cl)C(Cl)(Cl)C(Cl)=C1Cl,inactive,–
CCCCCCCCCCCCc1ccccc1S(=O)(=O)O,inactive,–
COCC(C)OCC(C)O (stereo not given),inactive,–
Oc1cccc(O)c1,inactive,–
CCCCCCC(=O)O,inactive,–
O=[N+]([O-])c1ccc(O)cc1,inactive,–
CCC(=C(c1ccc(O)cc1)c1ccc(OCCN(C)C)cc1)c1ccccc1,inactive,–
CCCCOCCO,inactive,–
N#C[C@@H]1CC(F)(F)CN1C(=O)CNC1CC2CCC(C1)N2c1ncccn1 (stereo not given in full),inactive,–
NC(=O)N1C(=O)C(C(=O)c2cc(Cl)cs2)c2cc(F)c(Cl)cc21 (stereo not given),inactive,–
c1ccc2c(c1)Cc1ccccc1-2,inactive,–
CC#C[C@]1(O)CC[C@H]2[C@@H]3CCC4=CC(=O)CCC4=C3[C@@H](c3ccc(N(C)C)cc3)C[C@@]21C,inactive,–
COC(=O)CCCCC(=O)OC,inactive,–
Oc1cc2ccccc2c2ccccc12,inactive,–
CCCCC(CC)COC(=O)CCCCC(=O)OCc1ccccc1 (stereo not given),inactive,–
CC(O)CO (stereo not given),inactive,–
CC(C)CCCCCCOC(=O)CCCCC(=O)OCCCCCCC(C)C,inactive,–
CC(C)(C)c1cccc(C(C)(C)C)c1O,inactive,–
